Test results taken from PubChem BioAssay (NCI).
This is part of a sample that, as a whole, favours compounds with a hit. Of some 79,000 tested, about 15% had one in any assay. A number with no mark means an inactive call. The source made the active and inactive calls. No stated cut-off is given here; in the data, active means growth inhibition above about 70%; inactive means the rest.

Columns and labels:
[1] = NCI Yeast Anticancer Drug Screen. Data for the rad50 strain (AID 155);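 further: 0% = growth of vehicle-only cultures of the same strain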; conditions: S. cerevisiae rad50 strain growth inhibition, active compounds read high
Procedure, shortened: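 A DNA repair-deficient yeast mutant serves as the test organism; compound-induced growth inhibition is calculated against vehicle-treated cells.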

[2] = NCI Yeast Anticancer Drug Screen. Data for the mec2-1 strain (AID 157); conditions: S. cerevisiae mec2-1 strain, active compounds read high
Procedure, shortened: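 Readout is yeast growth inhibition, normalised to vehicle-treated controls, in the mec2-1 strain exposed to compound.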

[3] = NCI Yeast Anticancer Drug Screen. Data for the sgs1 mgt1 strain (AID 161);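 further: 0% = growth of cultures given vehicle only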; conditions: S. cerevisiae sgs1 mgt1 strain, active compounds read high
Procedure, shortened: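 Yeast cells carrying a defined DNA-repair defect were exposed to test compounds. Growth inhibition was measured relative to vehicle-treated controls.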

[4] = NCI Yeast Anticancer Drug Screen. Data for the cln2 rad14 strain (AID 165);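 further: 0% = growth equal to vehicle treated cultures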; conditions: S. cerevisiae cln2 rad14 strain, active compounds read high
Procedure, shortened: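 Relative to vehicle controls, growth inhibition of compound-treated cln2 rad14 yeast was recorded.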

[5] = NCI Yeast Anticancer Drug Screen. Data for the bub3 strain (AID 167); conditions: S. cerevisiae bub3 mutant strain, active compounds read high
Procedure, shortened: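 Inhibition values come from growth of compound-treated mutant yeast normalised to vehicle-treated controls.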

[6] = NCI Yeast Anticancer Drug Screen. Data for the mlh1 rad18 strain (AID 175); conditions: S. cerevisiae mlh1 rad18 strain growth inhibition, active compounds read high
Procedure, shortened: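 Test agents were incubated with a yeast strain of defined genotype (DNA damage repair defect). Inhibition of growth was derived by comparison with vehicle-exposed cultures.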

[7] = at 5.0 µM (retest, dose inferred, filed as 0.5)
[8] = at 50.0 µM (retest, dose inferred, filed as 5.0)

Row | Compound | growth inhibition [1, 7] | growth inhibition [1, 8] | growth inhibition ([1]; at 50.0 µM) | growth inhibition [2, 7] | growth inhibition [2, 8] | growth inhibition ([2]; at 50.0 µM) | growth inhibition [3, 7] | growth inhibition [3, 8] | growth inhibition ([3]; at 50.0 µM) | growth inhibition [4, 7] | growth inhibition [4, 8] | growth inhibition ([4]; at 50.0 µM) | growth inhibition [5, 7] | growth inhibition [5, 8] | growth inhibition ([5]; at 50.0 µM) | growth inhibition [6, 7] | growth inhibition [6, 8] | growth inhibition ([6]; at 50.0 µM)
1 | O=C1C2=C(CCCC2)C(=O)C(Cl)C1Cl (stereo not given) | 36% | 98% (active) | 97.8% (active) | 32% | 99% (active) | 99.3% (active) | 24% | 99% (active) | 99.5% (active) | 9% | 99% (active) | 99.1% (active) | 56% | 99% (active) | 99.5% (active) | 62% | 99% (active) | 99.5% (active)
2 | CSc1ncnc2nn(C3OC(COC(=O)c4ccccc4)C(OC(=O)c4ccccc4)C3OC(=O)c3ccccc3)nc12 (stereo not given) | -16% | -1% | -14.8% | -1% | -6% | 17.9% | -6% | 1% | -13.6% | -1% | -9% | 40.3% | -3% | 3% | -11.2% | -5% | -3% | 15.2%
3 | Cc1nnc2nc3c(nn12)c1ccccc1n3C | -155% | -54% | 46.3% | -49% | -33% | 31.8% | -65% | -46% | 15.8% | -60% | -44% | 75.8% (active) | -64% | -57% | -0.35% | -146% | -77% | 5.45%
4 | Nc1ccc(-c2nc3ccccc3s2)cc1 | 21% | 96% (active) | 89.8% (active) | 2% | 100% (active) | 91.8% (active) | -3% | 99% (active) | 88.4% (active) | 8% | 85% (active) | 87.6% (active) | -2% | 99% (active) | 86.2% (active) | 10% | 98% (active) | 84.6% (active)
5 | CC1=C(\C=C/C(C)=N/N=C(C)\C=C\C2=C(C)CCCC2(C)C)C(C)(C)CCC1 | 3% | 31% | 70.8% (active) | 9% | 52% | 28.7% | 27% | 51% | 71% (active) | 3% | 7% | 28.2% | -2% | 4% | 23.7% | 24% | 49% | 44.2%
6 | CN(C)c1ccc(N=Nc2ccc(/C=C3\CCOC3=O)cc2)cc1 | -4% | 4% | -3.65% | -5% | -1% | 19.4% | -6% | -6% | -0.65% | -3% | 4% | 37.2% | -3% | 7% | -2.45% | -1% | 3% | 12.4%
7 | O=C(O)/C(=C/c1ccc(Cl)cc1)c1ccccc1 | -5% | 23% | 4.7% | -7% | 23% | 44.5% | -3% | 27% | 10.6% | -10% | 39% | 90.7% (active) | -8% | 17% | 9.95% | -5% | 45% | 39.6%
8 | C=CCOC(=O)C(O)C(CC)CCCCC (stereo not given) | 25% | 92% (active) | 52.9% | 0% | 87% (active) | 46% | 9% | 89% (active) | 76.7% (active) | 10% | 31% | 80.2% (active) | 16% | 91% (active) | 54.4% | 17% | 92% (active) | -3.3%
9 | CC(C(=O)c1ccc2cc(Br)c3ccccc3c2c1)N(C)C (stereo not given) | -6% | 99% (active) | 99.4% (active) | 1% | 99% (active) | 98.5% (active) | -14% | 100% (active) | 99.2% (active) | -5% | 99% (active) | 99.5% (active) | 25% | 99% (active) | 99.4% (active) | 5% | 99% (active) | 99.3% (active)
10 | CCCCCCCCCCCC(=O)OCC1OC(OC)C(NC(=O)N(CCCl)N=O)C(O)C1O (stereo not given) | 39% | 39% | 79.9% (active) | 20% | 20% | 67.5% | 21% | 21% | 90.5% (active) | 17% | 17% | 30.5% | 13% | 13% | 77.4% (active) | 14% | 14% | 76% (active)
